# Shown is part of a subset that was picked to be rich in hits.
# Methyltransferases = Primary Screen for Target Class Profiling of Small Molecule Inhibitors of Methyltransferases. hit rate 3.9% among 25,000. calls only at 40 µM. purified enzyme, MTase-Glo SAH luminescence; hits give low values; call rule not given here
#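 Each enzyme was reacted with SAM and its substrate, with compounds tested once at 40 uM; SAH formed was read by MTase-Glo luminescence.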
# Calls only; - = inactive; + = active, no number; ! = not active in a repeat.
SMILES,Methyltransferases
C/C1=C\CC[C@H](C)CCO[C@@H]2O[C@H](CO[C@@H]3OC[C@](O)(COC1=O)[C@H]3O)[C@@H](O)[C@H](O)[C@H]2O,-
O=C(N[C@H]1CCOC[C@H]1C1CCOCC1)c1ccoc1,-
CCOCCCNC(=O)N1CCn2c(C)ccc2C1C(C)C (stereo not drawn),-
COCC1CN(C2CCC2)CC12CCN(Cc1scnc1C)CC2 (stereo not drawn),-
COC(=O)[C@H]1CCCN1C(=O)[C@@H]1C[C@H](NC(=O)Nc2ccc(F)cc2F)CN1C(=O)CSC,-
CCN1CCC[C@H]1CNC(=O)c1c(O)c(Cl)cc(Cl)c1OC,-
CC1=CC2C(CC1OC1OC(CO)C(O)C(O)C1O)C(C)CC(=O)C2C(C)C (stereo not drawn),-
OC[C@H]1O[C@@H](O[C@H]2[C@H](OCc3ccccc3)O[C@H](CO[C@@H]3OC[C@@H](O)[C@H](O)[C@H]3O)[C@@H](O)[C@@H]2O)[C@H](O)[C@@H](O)[C@@H]1O,-
CN1CCN(C(=O)c2cc(-c3cccnc3)nc3c2cnn3C)CC1,-
Cc1cc2[nH]c(=O)[nH]c2cc1S(=O)(=O)N1CCN(c2ccccc2)CC1,-
COCCCNC(=O)C1(C)Cn2nc(-c3ccccc3)cc2C(=O)N1c1cc(C)ccc1C (stereo not drawn),-
COc1cc2c(NC3CCN(C(C)C)CC3)nc(C3CCCCC3)nc2cc1OCCCN1CCCC1,+!
Cc1cccc(CSc2nnc3n(CCC(C)C)c(=O)c4ccccc4n23)c1,-
Cc1ccccc1NC(=O)Cn1c(=O)oc2cc(S(=O)(=O)N3CC(C)CC(C)C3)ccc21 (stereo not drawn),-
CO[C@H]1CN(C2CCN(C(=O)C3CCN(C(C)=O)CC3)CC2)[C@H]1c1ccncc1,-
CC(C)NC(=O)Cn1nc2n(Cc3ccccc3)c(=O)c3ccc(C(=O)NC4CCCC4)cc3n2c1=O,-
COc1cccc(CNC(=O)CCc2nnc3n(Cc4ccccc4)c(=O)c4ccccc4n23)c1,-
CC1CCCCN1CCNC(=O)CCCc1nnc2n3nc(-c4ccccc4)nc3c3ccccc3n12 (stereo not drawn),-
Cn1cc(C(=O)OCC2CCN(CCNS(C)(=O)=O)CC2)c2ccccc21,-
C=C1C(=O)O[C@@H]2/C=C(\C)C(=O)/C=C/[C@](C)(O)C[C@@H](OC(=O)C(C)C)[C@@H]12,+
C=CCn1c(=O)c2ccc(C(=O)NCC(C)C)cc2n2c(=O)n(CC(=O)Nc3ccc(C)cc3)nc12,-
Cc1ccc(S(=O)(=O)c2nnn3c2nc(N2CCC(N4CCCCC4)CC2)c2ccccc23)cc1C,+
CCOc1ccc(N(C(=O)c2ccncc2)S(=O)(=O)c2ccc3c(c2)n(C)c(=O)n3C)cc1,-
CN(CC[C@H]1CN(C(=O)C(C)(C)C)CC[C@H]1CC(=O)O)c1ccccc1,-
O=C1Nc2ccc(I)cc2/C1=C/c1cc(Br)c(O)c(Br)c1,+
SMILES,Methyltransferases
Cc1ccc(C)c(N2CCN(S(=O)(=O)c3ccc4c(c3)n(C)c(=O)n4C)CC2)c1,-
COc1cc2c(Nc3ccc(NC(=O)c4ccccc4)cc3)ncnc2cc1OCCCN1CCOCC1,-
COc1ccc(C(=O)NC[C@H]2Cn3ccnc3CO2)cc1,-
O=C1NC(=O)/C(=C/c2ccc(-c3ccc(F)cc3O)o2)S1,+
COc1cc2c(NC3CCN(C(C)C)CC3)nc(N3CCC(F)(F)CC3)nc2cc1OCCCN1CCCC1,+
COc1cc2nc(N3CCCC3)nc(NCCCCCN3CCCC3)c2cc1OC,+!
COc1ccccc1Nc1nc2c(S(=O)(=O)c3ccc(C)cc3)nnn2c2ccccc12,-
CC(Oc1cc(O)c2c(=O)cc(-c3ccccc3)oc2c1)C(=O)c1ccccc1 (stereo not drawn),-
O=S(=O)(c1ccccc1)c1nnn2c1nc(NC1CCN(Cc3ccccc3)CC1)c1ccccc12,-
N#C/C(=C\c1ccc(O)c(O)c1)C(=O)NCCCNC(=O)/C(C#N)=C/c1ccc(O)c(O)c1,+!
Cn1c(=O)c2ccc(C(=O)NC3CCCCC3)cc2n2c(=O)n(Cc3ccc(Cl)cc3)nc12,-
COc1ccccc1CNC(=O)C1(C)Cn2nc(-c3ccccc3)cc2C(=O)N1Cc1ccc2c(c1)OCO2 (stereo not drawn),-
Nc1ncnc2c1ncn2[C@@H]1O[C@H](CO)[C@@H](O)[C@H]1O,-
C[C@](N)(Cc1ccc(O)cc1)C(=O)O,-
Cc1cc(O)c2c(c1)C(=O)c1cc(O)cc(O)c1C2=O,+
CC(C)c1ccc(S(=O)(=O)N2CCCN(C)c3ccccc32)cc1,-
Cc1ccc(CNC(=O)Cn2ccc3cc(S(=O)(=O)N4CCC(C)CC4)ccc32)cc1,-
O=C(/C=C/c1ccccc1)OC[C@]12O[C@H]1[C@@H](O)[C@@H]1C=CO[C@@H](O[C@@H]3O[C@H](CO)[C@@H](O)[C@H](O)[C@H]3O)[C@@H]12,+
CC(=O)O[C@@H]1[C@@H](O)[C@H](O[C@H]2CC[C@]34C[C@]35CC[C@]3(C)[C@@H]([C@@]6(C)CC[C@@H](C(C)(C)O)O6)[C@@H](O)C[C@@]3(C)[C@@H]5C[C@H](O[C@@H]3O[C@H](CO)[C@@H](O)[C@H](O)[C@H]3O)[C@H]4C2(C)C)OC[C@H]1O,-
Cc1ccc(Cn2c(=O)c3ccccc3n3c(=O)n(CC(=O)Nc4ccc5c(c4)OCCO5)nc23)cc1,-
CC(=O)O[C@H]1C[C@@]2(C)[C@@H](CC[C@H]3[C@@]4(C)C=CC(=O)[C@@H](C)[C@@H]4[C@H](OC(C)=O)C(=O)[C@@]32C)/C1=C(\CCC=C(C)C)C(=O)O,-
CCc1ccc(N2C(=O)c3cc(-c4ccco4)nn3CC2(C)C(=O)NC2CCCCC2)cc1 (stereo not drawn),-
COc1cc2nc(-c3cc(F)ccc3O)nc(N[C@@H]3CNC[C@H]3C(C)(C)O)c2cc1OC,-
Cc1cc(C(C#N)c2ccc(Cl)cc2)c(Cl)cc1NC(=O)c1cc(I)cc(I)c1O (stereo not drawn),+
CC(C)Cn1c(=O)c2ccc(Cl)cc2n2c(SCC(=O)Nc3ccccc3Cl)nnc12,-
SMILES,Methyltransferases
O=C(Cn1ccc2cc(S(=O)(=O)N3CCCCC3)ccc21)NCCC1=CCCCC1,-
COc1ccc2cc3n(c2c1)CC(C)(C(=O)NC1CCCCC1)N(CCc1ccccc1)C3=O (stereo not drawn),-
C=C1C(=O)O[C@@H]2CC(C)=C([C@@H](C)CCCOC(C)=O)[C@@H](O)[C@H]12,+
COc1cc2nc(N3CCC(N4CCCCC4)CC3)nc(NC3CCCCCC3)c2cc1OC,+
C[C@@H]1O[C@@H](O[C@H]2[C@H](O[C@H]3[C@H](O[C@H]4CC[C@@]5(C)C(CC[C@]6(C)C5CC=C5[C@@H]7CC(C)(C)C[C@@H](O)[C@]7(C)CC[C@]56C)[C@@]4(C)CO)O[C@H](C(=O)O)[C@@H](O)[C@@H]3O)O[C@H](C(=O)O)[C@H](O)[C@@H]2O)[C@H](O)[C@H](O)[C@H]1O (stereo partly drawn),-
CC1CCCN(C(=O)c2coc(COc3cccc(F)c3F)n2)C1 (stereo not drawn),-
COCCn1c(C)cnc1CCNS(=O)(=O)Cc1ccccc1F,-
Cn1cc(-c2ccc3c(c2)CCN3C(=O)Cc2cccc(C(F)(F)F)c2)c2c(N)ncnc21,-
CC1(C(=O)Nc2ccccc2)CN(Cc2ccccc2)Cc2ccc(N3CCOCC3)nc21 (stereo not drawn),-

# Source: PubChem (National Center for Advancing Translational Sciences (NCATS))
